Each structure is given as a SMILES string. The whole screen tested about 340,000 compounds, of which about 12,000 (3.5%) were called active. A call without a number means that no potency is given here. Another 18% or so got no clear call; they are omitted. The sample holds actives, similar compounds and a random draw of the others, so the mix is not that of the screen. Calls follow the shape of the dose curve; as a rule, active = well fitted inhibition curve with a large enough effect; inconclusive = small, poorly fitted or top-dose-only effect, or another doubt; inactive = no such curve, though single readings can be large or run the other way.

The assay in a line: qHTS Assay for Inhibitors of Hepatitis C Virus (HCV). The settings on record: Huh7.5.1 HCVcc-Cre infection, luciferase reporter, 44 h; series mostly up to 41.8 µM. From the text:
Hepatitis C virus (HCV) infects about 200 million people in the world. Many infected people progress to chronic liver disease including cirrhosis with a risk of developing liver cancer. To date, there is no effective vaccine for hepatitis C. Current therapy based on interferon is only effective in about half of the patients and is associated with significant adverse effects. The fraction of people with HCV who can complete a successful treatment is estimated to be no more than 10 percent. Recent development of direct-acting antivirals against HCV, such as protease and polymerase inhibitors, is promising but still requires combination with peginterferon and ribavirin for maximal efficacy. In addition, these agents are associated with high rate of resistance and many have significant side effects. Due to the lack of a culture system for infectious HCV, the search for new HCV drugs has been greatly hampered. […] High-throughput screening (HTS) with an infectious HCV system would cover the complete spectrum of potentially druggable targets in all stages of HCV lifecycle, and would have more biological relevance than other cell-based assays. Moreover, targeting several key processes in the viral life cycle may not only increase antiviral efficacy; more importantly, it may also reduce the capacity of the virus to develop resistance to the compound. The goal of this project is to identify novel HCV inhibitors as new therapies for hepatitis C, using a highly sensitive and specific assay platform which is based on a HCV infectious cell culture system established in the laboratory and adapted for high-throughput HCV drug screen. NIH Chemical Genomics Center [NCGC] NIH Molecular Libraries Probe Centers Network [MLPCN] MLPCN Grant: MH095511 Assay Submitter (PI): Jake Liang, NIDDK
The assay will start with plating 1,000 cells/well in 3 µL volume and culture for 4 h. Then 23 nL of compounds from the library collection will be added to each well, followed by adding 2.5 µL of HCVcc-Cre virus (~ 0.5 moi) and further cultured for 44 h before the luciferase assay. A volume of 4.5 µL luciferase substrates will be added to each well and the plates will be incubated at room temperature for 15 min. and then read for 15 sec. for the luciferase activity
(Quantitative high-throughput screening tests each substance at several concentrations.)
With `COCCOC(=O)C1=C(C)N=c2s/c(=C\c3cccs3)c(=O)n2C1c1cccs1` (stereo unspecified), the Potency result was “inactive”.

As for `CCOc1ccc(NC(=O)Nc2cc(C)ccc2OC)cc1`, the Potency is 11.2 µM (active).

In the case of `COc1cccc(CNC(=O)COC(=O)CN2C(=O)NC3(CCCCC3C)C2=O)c1` (stereo unspecified), the Potency result is “inactive”.

As to `CCn1c2c(c3ccc(OC)cc31)CCCC2=O`, the Potency is 1.26 µM (active).

Turning to `Cc1ccsc1C(=O)OCC(=O)NCCc1ccccc1`, the Potency entry is “inactive”.

For `O=C(NCCc1ccc(F)cc1)c1n[nH]c2ccccc12`, the Potency result is “inactive”.

Consider `CC(=O)c1ccc(NC(=O)c2sc3nc4n(c(=O)c3c2C)CCCCC4)cc1`, for which the Potency is 11.2 µM (active).

On to `CC(C)(C)C(=O)CSc1ccc(S(=O)(=O)N2CCCC2)cn1`, for which the Potency entry was “inactive”.

On to `CCCCCCSc1ccc([C@@H]2[C@@H]3C(=O)N(CC)C(=O)[C@@H]3[C@]3(C(=O)OC)CCCCN23)cc1OC`, for which the Potency entry is “inactive”.

On to `O=C(O)c1ccccc1-c1ccccc1C(=O)Nc1nccs1`, for which the Potency entry was “inactive”.

On to `O=C(NCCc1ccc(F)cc1)c1ccc(S(=O)(=O)N2CCCCC2)cc1`, for which the Potency result was “inactive”.

Regarding `O=C(COC(=O)C1(c2ccc(F)cc2)CCCC1)N1CCNC1=O`, the Potency entry is “inactive”.

`COc1ccc(S(=O)(=O)N2CCOCC2)cc1NC(=O)COc1ccccc1`: the Potency result is “inactive”.

As for `C/C(=N/Nc1nc(-c2ccccc2)c(CC(=O)O)s1)c1ccccc1`, the Potency was 12.6 µM (active).

Regarding `CC(C)(C)OC(=O)C1=C(CO)CS[C@@H]2[C@H](NC(=O)Cc3ccccc3)C(=O)N12`, the Potency result was “inactive”.

On to `O=C(NCC1CCCO1)c1ccc2ccccc2n1` (stereo unspecified), for which the Potency entry is “inactive”.

Regarding `CC1=C(C(=O)OC(C)(C)C)C(c2ccc(Br)cc2)NC(=O)N1CCCC(=O)O` (stereo unspecified), the Potency entry was “inactive”.

In the case of `COc1ccc(-c2oc3ncnc(NCCCO)c3c2-c2ccc(OC)cc2)cc1`, the Potency is 12.6 µM (active).

For the compound `O=S(=O)(Nc1ncnc2sccc12)c1cccc(F)c1`, the Potency entry is “inactive”.

In the case of `CCc1ccccc1OCC(=O)Nc1ccc(C)c(S(=O)(=O)N2CCCCCC2)c1`, the Potency is 3.55 µM (active).

With `Cc1nc(NC(=O)CN(C)S(=O)(=O)c2ccc(Cl)cc2)sc1C`, the Potency entry was “inactive”.

As for `CCCCn1c(N)c(N(CC(C)C)C(=O)c2cccc(S(=O)(=O)N3CC(C)OC(C)C3)c2)c(=O)[nH]c1=O` (stereo unspecified), the Potency result was “inactive”.

For the compound `CC(C)(C)OC(=O)N/N=C/c1cn(-c2ccccc2)nc1-c1cccnc1`, the Potency entry is “inactive”.

For `Cc1nnc(NC(=O)Nc2ccc(Cl)c(Cl)c2)s1`, the Potency was 14.1 µM (active).

Take `CCN(C(=O)CSc1nnc(-c2ccc(OC(F)F)cc2)n1N)C1CCS(=O)(=O)C1` (stereo unspecified): the Potency entry is “inactive”.

Consider `NC(=O)C1CCN(C(=O)COc2cccc3cccnc23)CC1`, for which the Potency entry is “inactive”.

`CC(C)C(NC(=O)c1c(F)cccc1F)C(=O)NNC(=O)c1ccccc1` (stereo unspecified): the Potency result was “inactive”.

As to `COc1ccc2[nH]c3ccc(OC)cc3c2c1`, the Potency is 25.1 µM (active).

Regarding `CO[C@@H]1[C@@H](OC(N)=O)[C@@H](O)C(Oc2ccc3c(O)c(NC(=O)c4ccc(O)c(CC=C(C)C)c4)c(=O)oc3c2C)OC1(C)C` (stereo partly specified), the Potency result was “inactive”.

In the case of `CCNC(=O)N(CC)C[C@H]1N[C@@](CC)(C(=O)OC)[C@H]2C(=O)N(Cc3ccccc3)C(=O)[C@@H]12`, the activity change, negative = inhibition was 23% [at 8.37 µM] (inactive).

`Cc1cc(C)n(-c2nc(C(F)(F)F)nc3ccccc23)n1`: the Potency entry was “inactive”.

With `O=C1C=CN2CCCC2CC1` (stereo unspecified), the Potency result was “inactive”.

For the compound `COc1cccc(NC(=O)CN(C)CC(=O)c2c(N)n(Cc3ccccc3)c(=O)n(C)c2=O)c1`, the Potency result is “inactive”.

Turning to `CCOC(=O)C1CCCN(C(=O)CSc2nnc3nc(C)cc(C)n23)C1` (stereo unspecified), the Potency result was “inactive”.

With `COc1ccc(-c2noc(CCC(=O)N3CCN(c4cccc(C)c4)CC3)n2)cc1`, the Potency entry is “inactive”.

Take `O=C1/C(=C\c2cccnc2)CN(Cc2ccccc2)C/C1=C\c1cccnc1`: the Potency is 6.31 µM (active).

`Cc1cc2nc(C(F)(F)F)cc(-c3cccs3)n2n1`: the Potency entry is “inactive”.

Regarding `CC[n+]1cc(C)ccc1/C=C/c1ccc(N(C)C)cc1`, the Potency is 5.62 µM (active).

For the compound `CSc1ncc(Sc2ccccc2)c(C(=O)O)n1`, the Potency result was “inactive”.

Consider `O=C(O)Cc1ccc(NC(=O)Nc2cccc3ccccc23)cc1`, for which the Potency result was “inactive”.

Regarding `COc1ccc(S(=O)(=O)Nc2cccc3c2O[C@H](CN(C)S(=O)(=O)c2ccc(OC)cc2)[C@@H](C)CN([C@H](C)CO)C3=O)cc1`, the Potency result was “inactive”.

As to `COc1cc(Nc2nc3ccc(Cl)cc3n3cnnc23)cc(OC)c1OC`, the Potency result is “inactive”.

Take `CC1=C(C(=O)OCc2ccccc2)C(c2ccc(C(F)(F)F)cc2)NC(=O)N1CCCCCC(=O)O` (stereo unspecified): the Potency result is “inactive”.

Take `CCC1CCCCN1C(=S)NC(=O)c1ccco1` (stereo unspecified): the Potency result is “inactive”.

Turning to `CCOC(=O)c1cc(Sc2ccccc2N)cc(C(=O)OCC)n1`, the Potency entry is “inactive”.

With `COc1ccccc1CNC(=O)c1ccc(CS(=O)(=O)c2ccccc2)o1`, the Potency result was “inactive”.

As for `O=C(CCNS(=O)(=O)c1ccccc1C(F)(F)F)Nc1ccncc1`, the Potency entry is “inactive”.

For `CCc1ccc(C(=O)NNC(=O)C2CCN(c3ncnc4sc(C)c(C)c34)CC2)cc1`, the Potency is 12.6 µM (active).

As for `Cc1cccc(NC(=O)c2cccc(C(F)(F)F)c2)c1`, the Potency result was “inactive”.

In the case of `CCOC(=O)c1csc(NC(=O)c2ccc(S(=O)(=O)N3CCCC3)cc2)n1`, the Potency result was “inactive”.

In the case of `COc1cccc(N(C(=O)C2COc3ccccc3O2)C(C(=O)NC2CCCCC2)c2ccc(O)cc2)c1` (stereo unspecified), the Potency result is “inactive”.

Regarding `OC(COc1ccccc1)CN1CCN(c2cccc(Cl)c2)CC1` (stereo unspecified), the Potency result was “inactive”.

For `O=c1[nH]c(CSc2ncc(-c3ccc(F)cc3)n2Cc2ccco2)nc2ccccc12`, the Potency was 25.1 µM (active).

On to `CCOC(=O)C1=C(c2ccccc2)NC(=S)NC1c1ccc(Cl)cc1` (stereo unspecified), for which the Potency is 11.2 µM (active).

For `CC(CC(=O)Nc1cc(C(F)(F)F)ccc1Cl)c1ccccc1` (stereo unspecified), the Potency result is “inactive”.

Take `Cc1ccc2c(c1)c1ncn(Cc3ccc(F)cc3)c(=O)c1n2C`: the Potency entry was “inactive”.

Turning to `C/C(=N\NC(=S)Nc1ccc(C)cc1)c1cc2ccccc2o1`, the Potency is 10 µM (active).

Turning to `CCCCN1CC(CO)Oc2cccc(F)c2S1(=O)=O` (stereo unspecified), the Potency entry is “inactive”.

Turning to `CC(C)(CCl)C(=O)Nc1ccc(Sc2ccc(F)cc2)cc1`, the Potency result was “inactive”.

For `C=CCOC(=O)N1CCC2CC1c1cc(-c3ccc(OC)cc3)ccc12` (stereo unspecified), the activity change, negative = inhibition is 2.52% [at 8.37 µM] (inactive).

Consider `O=C(c1ccc(F)cc1)N1CCC(C(=O)N2CCN(S(=O)(=O)c3ccccc3Br)CC2)CC1`, for which the Potency entry is “inactive”.

Consider `N#CC1(NC(=O)COC(=O)CSc2ccc(F)cc2)CCCCC1`, for which the Potency result is “inactive”.

In the case of `CC1CCN(C(=O)COC(=O)CCC(=O)c2cccs2)CC1`, the Potency result was “inactive”.

As for `CCC(=O)NCc1cc(-c2nn(C)c(=O)c3ccccc23)ccc1OC`, the Potency result was “inactive”.

For `O=C(CSC1=NS(=O)(=O)c2cc(F)ccc2N1)Nc1ccccc1F`, the Potency result was “inactive”.

With `Cc1nnc(NC(=O)c2ccc3nccnc3c2)s1`, the Potency entry was “inactive”.

These data come from PubChem BioAssay AID651820 (National Center for Advancing Translational Sciences (NCATS), 2012).
